Test results: PubChem BioAssay (EPA / NIEHS)
Values joined by “and” are separate entries in the source; they are usually repeats but may differ in a detail not shown here. Identical values can stand only once. Results filed as inconclusive are left out. More than one record can exist for a structure, and the calls need not agree. Active and inactive are the calls of the source. Rule for the calls, unless noted: active = hit-call score of the fitted dose curve at least 0.9, where 1 is the maximum; inactive = score below 0.9.

Legend:
[1] = target: Nuclear respiratory factor 1 (Homo sapiens) (UniProt Q16656); test: ATG_NRF1_CIS: Attagene CIS-FACTORIAL HepG2 Assay for human Nuclear Respiratory Factor 1 (NRF1) Orphan Gene (AID 2282987); conditions: HepG2 NRF1 cis-element reporter, Attagene multiplex; actives raise or lower the signal
Chain of Nuclear respiratory factor 1 (Homo sapiens) (Q16656 whole entry, looked up): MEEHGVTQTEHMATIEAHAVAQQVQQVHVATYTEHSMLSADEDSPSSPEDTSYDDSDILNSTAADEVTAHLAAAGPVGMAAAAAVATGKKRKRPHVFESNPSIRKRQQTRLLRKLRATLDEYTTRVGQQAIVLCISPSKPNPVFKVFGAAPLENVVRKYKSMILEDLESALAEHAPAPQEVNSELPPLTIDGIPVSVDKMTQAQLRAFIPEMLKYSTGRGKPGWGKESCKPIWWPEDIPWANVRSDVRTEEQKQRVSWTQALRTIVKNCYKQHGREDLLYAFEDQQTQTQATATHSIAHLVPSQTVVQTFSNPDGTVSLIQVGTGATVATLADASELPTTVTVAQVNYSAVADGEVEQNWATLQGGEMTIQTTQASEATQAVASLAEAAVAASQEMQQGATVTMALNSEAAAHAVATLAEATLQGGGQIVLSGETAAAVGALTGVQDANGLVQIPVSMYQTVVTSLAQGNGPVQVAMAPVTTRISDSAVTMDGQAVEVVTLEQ
Procedure, shortened: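 Transcriptional reporter readout, one component of a 52-endpoint multiplexed HepG2 panel. Exposure 24 h; mRNA detected via RT-PCR and fluorescent capillary electrophoresis; fitting in both directions against DMSO.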

[2] = ATG_NFI_CIS: Attagene CIS-FACTORIAL HepG2 Assay for human Nuclear Factor I (NFI) (AID 2282989); conditions: HepG2 cis-regulatory reporter, NFI response element transcription; actives raise or lower the signal
Procedure, shortened: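 Endogenous TF activity in HepG2 cells transiently transfected with cis-element-driven multiplexed reporter units, read 24 h after dosing. Reporter mRNA quantified by RT-PCR, 6-FAM labelling, HpaI digestion and capillary electrophoresis; bidirectional fit versus DMSO.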

[3] = target: Myc proto-oncogene protein (Homo sapiens) (UniProt P01106); test: ATG_Myc_CIS: Attagene CIS-FACTORIAL HepG2 Assay for human Myelocytomatosis (Myc) Proto-Oncogene Transcription Factor (AID 2282990); conditions: HepG2, Attagene cis-reporter transcription factor activity; actives raise or lower the signal
Chain of Myc proto-oncogene protein (Homo sapiens) (P01106 whole entry, looked up): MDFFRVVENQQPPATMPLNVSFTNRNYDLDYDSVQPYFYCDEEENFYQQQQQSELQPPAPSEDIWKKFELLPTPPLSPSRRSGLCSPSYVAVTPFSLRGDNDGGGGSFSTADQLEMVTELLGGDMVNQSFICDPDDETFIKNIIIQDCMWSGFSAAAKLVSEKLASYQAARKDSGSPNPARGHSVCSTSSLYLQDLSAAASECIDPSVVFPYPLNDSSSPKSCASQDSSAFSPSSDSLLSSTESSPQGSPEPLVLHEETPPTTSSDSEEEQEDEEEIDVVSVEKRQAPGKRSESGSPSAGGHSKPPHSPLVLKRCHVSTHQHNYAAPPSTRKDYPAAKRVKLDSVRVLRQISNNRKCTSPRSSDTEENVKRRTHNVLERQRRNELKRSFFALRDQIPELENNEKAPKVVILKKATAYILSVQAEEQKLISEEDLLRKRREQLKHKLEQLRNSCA
Procedure, shortened: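 Cells of the HepG2 human liver line bear multiple cis-driven reporter transcription units. Reporter mRNA after 24 h exposure is reverse-transcribed, amplified, labelled and resolved by capillary electrophoresis, with gain- or loss-of-signal fitting relative to DMSO.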

[4] = ATG_NF_kB_CIS: Attagene CIS-FACTORIAL HepG2 Assay for human Nuclear Factor Kappa B (NF-kB) (AID 2282991); conditions: HepG2 Attagene cis-factorial NF-kB reporter mRNA; actives raise or lower the signal
Procedure, shortened: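 HepG2, transient multi-reporter transfection, cis promoter elements (endogenous TFs). 24 h exposure. Total RNA → RT → PCR → 6-FAM label → HpaI → CE. Gain/loss vs DMSO.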

[5] = ATG_NRF2_ARE_CIS: Attagene CIS-FACTORIAL HepG2 Assay for human Nuclear Factor Erythroid 2 Related Factor 2 (NFR2) response to Antioxidant Response Elements (ARE) (AID 2282992); conditions: HepG2 Attagene ARE/NRF2 reporter, transcription factor activity; actives raise or lower the signal
Procedure, shortened: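 Endogenous transcription factor activity read out as reporter transcript levels (RT-PCR plus capillary electrophoresis, fluorescence) in transiently transfected HepG2 cells. Measured at 24 h after dosing; gain or loss of signal fitted versus DMSO.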

[6] = ATG_Oct_MLP_CIS: Attagene CIS-FACTORIAL HepG2 Assay for human Octamer-Binding Transcription Factor (Oct) (AID 2282993); conditions: HepG2 Attagene cis-factorial Oct reporter, mRNA; actives raise or lower the signal
Procedure, shortened: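 HepG2 cells transiently transfected with cis-element-driven reporter transcription units (endogenous TF activity); 24 h compound exposure. Reporter mRNA quantified by RT-PCR, 6-FAM labelling, HpaI digestion and capillary electrophoresis; bidirectional fit versus DMSO baseline.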

[7] = target: Cellular tumor antigen p53 (Homo sapiens) (UniProt P04637); test: ATG_p53_CIS: Attagene CIS-FACTORIAL HepG2 Assay for human p53 Transcription Factor (AID 2282994); conditions: HepG2 p53 cis-element reporter, Attagene mRNA; actives raise or lower the signal
Chain of Cellular tumor antigen p53 (Homo sapiens) (P04637 whole entry, looked up): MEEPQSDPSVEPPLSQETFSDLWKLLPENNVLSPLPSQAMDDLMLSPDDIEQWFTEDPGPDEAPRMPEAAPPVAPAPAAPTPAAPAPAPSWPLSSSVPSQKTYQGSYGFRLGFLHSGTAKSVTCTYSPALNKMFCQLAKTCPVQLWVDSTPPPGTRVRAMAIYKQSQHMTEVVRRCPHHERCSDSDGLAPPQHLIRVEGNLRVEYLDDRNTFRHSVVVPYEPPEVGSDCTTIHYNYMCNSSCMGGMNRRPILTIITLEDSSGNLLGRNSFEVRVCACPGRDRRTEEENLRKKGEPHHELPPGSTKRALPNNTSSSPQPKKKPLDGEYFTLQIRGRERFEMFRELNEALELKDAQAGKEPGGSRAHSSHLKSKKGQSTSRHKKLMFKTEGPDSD
Procedure, shortened: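 Endogenous p53 activity read in transiently transfected HepG2 from a cis-element-driven reporter transcript after 24 h exposure. RNA reverse-transcribed, PCR-amplified, fluorescently labelled and sized by capillary electrophoresis; gain or loss fitted against DMSO baseline.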

[8] = BSK_3C_TissueFactor: BioMAP Diversity Plus: 3C Assay for Tissue Factor Biomarker Activity (AID 2282997); conditions: BioMAP 3C HUVEC, tissue factor biomarker readout; actives raise or lower the signal
Procedure, shortened: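 In this endothelial system, HUVEC are treated for 24 h and Tissue Factor is assessed by ELISA, normalised to DMSO.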

[9] = BSK_3C_uPAR: BioMAP Diversity Plus: 3C Assay for Urokinase-type plasminogen activator receptor (uPAR) Biomarker Activity (AID 2282998); conditions: BioMAP 3C HUVEC, uPAR biomarker ELISA; actives raise or lower the signal
Procedure, shortened: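 Primary human umbilical vein endothelial cells, 3C system; surface uPAR measured by ELISA 24 h after dosing. Cytotoxicity via SRB total protein in parallel cultures; bidirectional fit against DMSO.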

[10] = BSK_3C_VCAM1: BioMAP Diversity Plus: 3C Assay for Vascular cell adhesion molecule 1 (VCAM1) Biomarker Activity (AID 2282999); conditions: BioMAP 3C HUVEC, VCAM1 ELISA, cytokine-stimulated; actives raise or lower the signal
Procedure, shortened: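 Activity fitted in both directions relative to DMSO, with ELISA measurement of the surface marker on primary HUVEC (3C) at 24 h post-treatment; parallel SRB staining (0.1% SRB, TCA-fixed, 560 nm) flagged overt cytotoxicity.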

[11] = BSK_4H_Eotaxin3: BioMAP Diversity Plus: 4H Assay for Eotaxin 3 Biomarker Activity (AID 2283000); conditions: primary human endothelial cells (HUVEC); actives raise or lower the signal
Procedure, shortened: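 ELISA quantitation of CCL26 (Eotaxin-3) protein from chemically dosed human vascular endothelial cells at 24 h; increases and decreases both scored relative to DMSO-treated baseline.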

[12] = target: human Peroxisome Proliferator-activated Receptor alpha (PPARa), PPARA (gene 5465) (UniProt Q07869); test: ATG_PPARa_TRANS: Attagene TRANS-FACTORIAL HepG2 Assay for human Peroxisome Proliferator-activated Receptor alpha (PPARa) (AID 2283001; active = hit-call score of the fitted dose curve at least 0.9, where 1 is the maximum;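 for AC50: potency for gain of reporter signal over DMSO so agonist or activator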)
Chain of human Peroxisome Proliferator-activated Receptor alpha (PPARa), PPARA (gene 5465) (Q07869 whole entry, looked up, the tested form may be a part): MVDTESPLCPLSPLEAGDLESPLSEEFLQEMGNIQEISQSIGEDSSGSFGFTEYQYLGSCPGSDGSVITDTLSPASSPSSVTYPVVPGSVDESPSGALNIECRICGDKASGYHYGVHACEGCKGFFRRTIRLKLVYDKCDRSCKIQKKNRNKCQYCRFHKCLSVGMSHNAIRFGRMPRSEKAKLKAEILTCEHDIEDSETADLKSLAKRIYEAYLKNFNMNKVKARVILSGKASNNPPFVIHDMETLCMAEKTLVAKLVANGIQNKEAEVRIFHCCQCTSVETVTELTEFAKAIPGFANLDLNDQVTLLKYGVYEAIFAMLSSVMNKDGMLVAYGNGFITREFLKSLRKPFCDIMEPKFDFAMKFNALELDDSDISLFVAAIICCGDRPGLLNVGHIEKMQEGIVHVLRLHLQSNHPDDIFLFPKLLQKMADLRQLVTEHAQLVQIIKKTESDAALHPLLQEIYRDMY
Procedure, shortened: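 Transfected HepG2 cells treated with test chemical for 24 h. RNA isolated, reverse-transcribed with oligo(dT), PCR-amplified, FAM-labelled and HpaI-digested. Fragments sized by capillary electrophoresis; gain-of-signal fit relative to DMSO.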

[13] = target: human Peroxisome Proliferator-activated Receptor delta (PPARd), PPARD (gene 5467) (UniProt Q03181); test: ATG_PPARd_TRANS: Attagene TRANS-FACTORIAL HepG2 Assay for human Peroxisome Proliferator-activated Receptor delta (PPARd) (AID 2283002; active = hit-call score of the fitted dose curve at least 0.9, where 1 is the maximum)
Chain of human Peroxisome Proliferator-activated Receptor delta (PPARd), PPARD (gene 5467) (Q03181 whole entry, looked up): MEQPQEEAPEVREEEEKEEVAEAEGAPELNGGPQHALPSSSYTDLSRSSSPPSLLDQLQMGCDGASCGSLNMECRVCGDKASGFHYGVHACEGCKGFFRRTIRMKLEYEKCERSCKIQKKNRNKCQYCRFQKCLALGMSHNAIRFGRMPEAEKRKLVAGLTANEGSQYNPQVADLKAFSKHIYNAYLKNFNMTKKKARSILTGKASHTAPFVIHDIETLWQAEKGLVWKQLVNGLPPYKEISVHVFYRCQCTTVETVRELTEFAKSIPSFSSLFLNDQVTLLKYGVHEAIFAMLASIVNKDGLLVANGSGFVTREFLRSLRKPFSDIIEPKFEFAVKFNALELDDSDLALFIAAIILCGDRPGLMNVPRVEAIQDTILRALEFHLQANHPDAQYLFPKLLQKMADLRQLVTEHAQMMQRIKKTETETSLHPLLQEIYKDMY
Procedure, shortened: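 Cell-based TRANS reporter: HepG2, transient MRTU transfection, 24 h exposure. Readout = reporter mRNA (RT-PCR/CE, 6-FAM). Gain-of-signal fit vs DMSO control.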

[14] = read-out: Intercellular Adhesion Molecule 1 (ICAM1), ICAM1 (gene 3383); test: BSK_3C_ICAM1: BioMAP Diversity Plus: 3C Assay for Intercellular Adhesion Molecule 1 (ICAM1) Biomarker Activity (AID 2283003); conditions: primary human endothelial cells (HUVEC); actives raise or lower the signal
Procedure, shortened: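 Using DMSO as baseline, bidirectional curve fitting was applied to ICAM-1 ELISA signals from HUVEC in the 3C system, measured 24 h after compound addition.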

[15] = target: human Retinoic Acid Receptor beta (RARb), RARB (gene 5915) (UniProt P10826); test: ATG_RARb_TRANS: Attagene TRANS-FACTORIAL HepG2 Assay for human Retinoic Acid Receptor beta (AID 2283004; active = hit-call score of the fitted dose curve at least 0.9, where 1 is the maximum)
Chain of human Retinoic Acid Receptor beta (RARb), RARB (gene 5915) (P10826 whole entry, looked up, the tested form may be a part): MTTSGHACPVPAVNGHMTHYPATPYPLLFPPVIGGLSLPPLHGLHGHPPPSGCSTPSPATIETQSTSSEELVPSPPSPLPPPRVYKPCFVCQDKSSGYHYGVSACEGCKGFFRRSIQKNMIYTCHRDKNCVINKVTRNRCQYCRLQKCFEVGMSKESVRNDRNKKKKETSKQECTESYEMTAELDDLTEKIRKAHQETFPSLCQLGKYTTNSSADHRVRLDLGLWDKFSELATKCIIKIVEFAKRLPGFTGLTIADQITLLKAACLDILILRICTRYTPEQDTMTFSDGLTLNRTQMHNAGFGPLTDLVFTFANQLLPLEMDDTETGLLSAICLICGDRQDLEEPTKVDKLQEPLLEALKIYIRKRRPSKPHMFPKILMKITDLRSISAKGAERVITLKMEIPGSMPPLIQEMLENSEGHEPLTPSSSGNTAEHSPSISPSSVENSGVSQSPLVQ
Procedure, shortened: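 Fluorescent capillary-electrophoresis detection of GAL4-UAS reporter mRNA defines the endpoint, with induction over DMSO-treated wells scored as activity. Transiently transfected human hepatoma HepG2 cells expressing exogenous NR–Gal4 proteins are exposed to test chemicals for 24 h.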

[16] = BSK_3C_Proliferation: Cell Proliferation Assessment in the BioMAP Diversity Plus: 3C Assay (AID 2283006); conditions: primary human endothelial cells (HUVEC);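 for AC50: potency may reflect either rise or fall in cell number versus DMSO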
Procedure, shortened: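 Measured here: sulforhodamine B (0.1%) staining of TCA-fixed sub-confluent umbilical vein endothelial cultures 48 h post-dosing, absorbance 560 nm. DMSO served as negative control and baseline; both signal gain and loss were modelled.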

[17] = target: Peroxisome proliferator-activated receptor gamma (Homo sapiens) (UniProt P37231); test: ATG_PPARg_TRANS: Attagene TRANS-FACTORIAL HepG2 Assay for human Peroxisome Proliferator-activated Receptor-gamma (PPARg) (AID 2283007; active = hit-call score of the fitted dose curve at least 0.9, where 1 is the maximum)
Chain of Peroxisome proliferator-activated receptor gamma (Homo sapiens) (P37231 whole entry, looked up): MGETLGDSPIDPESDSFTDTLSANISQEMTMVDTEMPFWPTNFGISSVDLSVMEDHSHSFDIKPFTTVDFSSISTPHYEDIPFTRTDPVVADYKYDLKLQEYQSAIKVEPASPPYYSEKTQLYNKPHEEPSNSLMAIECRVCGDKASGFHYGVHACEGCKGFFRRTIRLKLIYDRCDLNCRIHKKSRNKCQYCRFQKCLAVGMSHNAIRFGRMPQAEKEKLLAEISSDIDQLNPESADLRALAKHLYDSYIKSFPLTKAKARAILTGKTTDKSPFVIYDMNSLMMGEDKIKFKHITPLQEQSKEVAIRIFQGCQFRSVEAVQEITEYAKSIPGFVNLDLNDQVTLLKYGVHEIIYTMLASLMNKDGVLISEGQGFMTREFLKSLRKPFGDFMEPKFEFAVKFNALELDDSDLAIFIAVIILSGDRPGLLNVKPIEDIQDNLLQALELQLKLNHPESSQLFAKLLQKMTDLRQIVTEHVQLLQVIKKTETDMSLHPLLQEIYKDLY
Procedure, shortened: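 Multiplexed reporter transcription units in HepG2, 24 h dosing, reporter transcripts quantified by fluorescent RT-PCR and capillary electrophoresis. Increase over DMSO scored.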

[18] = target: Nuclear receptor subfamily 1 group I member 2 (Homo sapiens) (UniProt O75469); test: ATG_PXR_TRANS: Attagene TRANS-FACTORIAL HepG2 Assay for human Pregnane X Receptor (PXR) (AID 2283008; active = hit-call score of the fitted dose curve at least 0.9, where 1 is the maximum)
Chain of Nuclear receptor subfamily 1 group I member 2 (Homo sapiens) (O75469 whole entry, looked up, the tested form may be a part): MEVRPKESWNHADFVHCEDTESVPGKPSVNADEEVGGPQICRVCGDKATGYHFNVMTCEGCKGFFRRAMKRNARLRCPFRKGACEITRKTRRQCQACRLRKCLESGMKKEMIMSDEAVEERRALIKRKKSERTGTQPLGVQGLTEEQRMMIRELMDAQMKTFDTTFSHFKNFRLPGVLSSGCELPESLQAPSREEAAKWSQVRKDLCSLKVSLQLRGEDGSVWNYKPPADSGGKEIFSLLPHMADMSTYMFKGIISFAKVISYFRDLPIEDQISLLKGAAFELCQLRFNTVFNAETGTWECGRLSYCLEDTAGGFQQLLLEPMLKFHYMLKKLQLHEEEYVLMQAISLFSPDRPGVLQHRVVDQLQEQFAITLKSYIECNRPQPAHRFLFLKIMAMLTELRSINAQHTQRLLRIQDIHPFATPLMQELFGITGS
Procedure, shortened: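 Transactivation by exogenous PXR–GAL4 fusion measured as reporter transcript induction after 24 h compound treatment of transfected human HepG2 cells. Read-out via RT-PCR and capillary electrophoresis of labelled fragments, fitted upward relative to DMSO.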

[19] = target: human Retinoic Acid Receptor gamma (RARg), RARG (gene 5916) (UniProt P13631); test: ATG_RARg_TRANS: Attagene TRANS-FACTORIAL HepG2 Assay for human Retinoic Acid Receptor gamma (RARg) (AID 2283009; active = hit-call score of the fitted dose curve at least 0.9, where 1 is the maximum)
Chain of human Retinoic Acid Receptor gamma (RARg), RARG (gene 5916) (P13631 whole entry, looked up, the tested form may be a part): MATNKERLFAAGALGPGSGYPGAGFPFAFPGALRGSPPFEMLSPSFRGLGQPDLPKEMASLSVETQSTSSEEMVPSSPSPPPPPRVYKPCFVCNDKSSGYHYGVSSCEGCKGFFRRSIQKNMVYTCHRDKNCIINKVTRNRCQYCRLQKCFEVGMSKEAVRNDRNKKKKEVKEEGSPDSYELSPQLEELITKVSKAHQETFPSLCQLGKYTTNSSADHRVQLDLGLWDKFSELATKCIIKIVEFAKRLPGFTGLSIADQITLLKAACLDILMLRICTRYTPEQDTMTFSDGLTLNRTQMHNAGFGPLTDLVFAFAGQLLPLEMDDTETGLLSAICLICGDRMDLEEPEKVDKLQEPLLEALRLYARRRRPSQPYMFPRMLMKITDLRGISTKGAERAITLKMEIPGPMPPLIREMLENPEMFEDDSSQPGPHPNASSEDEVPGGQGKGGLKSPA
Procedure, shortened: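 Gain-of-signal relative to DMSO is reported from fluorescent capillary electrophoresis of RT-PCR reporter products. These came from HepG2 cells expressing transfected RARg-GAL4 chimeras with UAS reporters, harvested 24 h after dosing.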

[20] = target: Retinoic acid receptor alpha (Homo sapiens) (UniProt P10276); test: ATG_RARa_TRANS: Attagene TRANS-FACTORIAL HepG2 Assay for human Retinoic Acid Receptor alpha (RARa) (AID 2283005; active = hit-call score of the fitted dose curve at least 0.9, where 1 is the maximum)
Chain of Retinoic acid receptor alpha (Homo sapiens) (P10276 whole entry, looked up, the tested form may be a part): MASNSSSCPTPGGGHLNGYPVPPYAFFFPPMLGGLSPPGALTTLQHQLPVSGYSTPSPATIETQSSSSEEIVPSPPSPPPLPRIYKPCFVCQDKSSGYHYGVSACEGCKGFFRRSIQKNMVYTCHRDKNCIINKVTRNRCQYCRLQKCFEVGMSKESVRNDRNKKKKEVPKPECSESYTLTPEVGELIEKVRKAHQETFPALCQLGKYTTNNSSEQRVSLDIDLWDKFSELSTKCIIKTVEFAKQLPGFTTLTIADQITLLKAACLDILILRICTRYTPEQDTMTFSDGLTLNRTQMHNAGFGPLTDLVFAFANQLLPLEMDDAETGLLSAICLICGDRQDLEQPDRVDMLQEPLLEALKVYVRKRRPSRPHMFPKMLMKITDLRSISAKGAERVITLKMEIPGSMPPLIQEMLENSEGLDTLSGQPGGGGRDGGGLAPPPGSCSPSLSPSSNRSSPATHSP
Procedure, shortened: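 Reporter transcripts, measured by RT-PCR with fluorescent labeling and capillary electrophoresis after 24 h dosing, reflect activity of an exogenous human RARa–GAL4 fusion in transiently transfected HepG2. Fitted for increase relative to DMSO.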

Measured: AC50

NS(=O)(=O)C(F)(F)C(F)(F)C(F)(F)C(F)(F)C(F)(F)C(F)(F)F
active: [9] 19.6 µM | [11] 46.4 µM and 20.3 µM | [12] 28.2 µM | [16] 28.9 µM and 49.6 µM | [17] 50.5 µM
inactive: [1] | [2] | [3] | [4] | [5] | [6] | [7] | [8] | [9] | [10] | [13] | [14] | [15] | [18] | [19]

CCOC(C=C(C)CCC=C(C)C)OCC
inactive: [1] | [2] | [3] | [4] | [6] | [7] | [12] | [13]
active: [5] 46.5 µM | [8] 30.9 µM | [9] 31.3 µM | [10] 34 µM | [11] 29.3 µM | [14] 34.5 µM | [16] 28.1 µM | [17] 15.3 µM | [18] 26.5 µM

NC(=O)C(F)(F)C(F)(F)C(F)(F)C(F)F
not listed: [15] | [19] | [20]
inactive: all other assays above

O=C(O)C(F)(F)C(F)(F)C(F)(F)C(F)(F)C(F)(F)C(F)(F)C(F)F
active: [5] 100 µM | [12] 6.55 µM | [17] 41.8 µM
not listed: [15] | [19] | [20]
inactive: all other assays above

Cc1ccc(O)c(-n2nc3ccccc3n2)c1
active: [5] 4.95 µM | [18] 14.6 µM
not listed: [19] | [20]
inactive: all other assays above

O=C(O)C(F)(F)C(F)(F)C(F)(F)OC(F)(C(F)(F)F)C(F)(F)F
active: [5] 113 µM | [12] 24.6 µM | [17] 101 µM
not listed: [15] | [20]
inactive: all other assays above

O=C1C=CC(=O)N1c1ccc(Cc2ccc(N3C(=O)C=CC3=O)cc2)cc1
active: [1] 60.1 µM | [4] 11.2 µM | [5] 33.4 µM | [8] 5.47 µM | [9] 5.81 µM | [10] 7.45 µM | [11] 6.05 µM | [14] 9.7 µM | [16] 3.52 µM
not listed: [15] | [19]
inactive: all other assays above

OCCCCC(F)(F)C(F)(F)C(F)(F)C(F)(F)F
not listed: [15] | [18] | [20]
inactive: all other assays above

Cc1cc(C)c(O)c(C(C)(C)C)c1
active: [5] 52.2 µM | [8] 26.9 µM | [9] 29.2 µM | [10] 31.6 µM | [11] 30.4 µM | [14] 30.4 µM | [16] 20 µM | [18] 16.2 µM
not listed: [15] | [19] | [20]
inactive: all other assays above

C=CC(=O)OCC(F)(F)C(F)(F)C(F)(F)C(F)(F)C(F)(F)C(F)(F)C(F)(F)C(F)F
active: [4] 80.2 µM | [5] 58.2 µM | [16] 20.8 µM and 24.1 µM | [17] 37.6 µM
not listed: [15] | [19] | [20]
inactive: all other assays above

Oc1ccc2c(c1)CCC2
not listed: [8] | [9] | [10] | [11] | [14] | [16]
inactive: all other assays above

O=C(F)C1(F)C(F)(F)C(F)(F)C(F)(F)C(F)(F)C1(F)F
not listed: [12] | [18] | [19]
inactive: all other assays above

CCn1c2ccccc2c2ccccc21
active: [2] 152 µM | [5] 157 µM | [6] 100 µM | [18] 10.3 µM
not listed: [8] | [9] | [10] | [11] | [14] | [16]
inactive: all other assays above

Cc1ccc(S(=O)(=O)C(I)I)cc1
inactive: [13] | [17] | [19]
active: [1] 7.84 µM | [2] 8.6 µM | [3] 8.6 µM | [4] 19.5 µM | [5] 15.9 µM | [6] 8.98 µM | [7] 8.91 µM | [8] 1.85 µM | [9] 1.45 µM | [10] 3.06 µM | [11] 1.84 µM | [14] 3.35 µM | [16] 0.593 µM
